Screening data as filed in PubChem BioAssay.
MgrA-DNA mod: modulators of Staphylococcus aureus MgrA DNA binding; fluorescence polarization; inhibition, % (test concentration not listed); 84,000 compounds, 0.13% hits; AID 602314; in the data active = inhibition above about 30%, passing the limit was not always enough;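 also: higher means less MgrA bound to DNA so lower polarization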
A number is an active result; i = inactive. This excerpt belongs to a sample that is enriched for hits.

SMILES	MgrA-DNA mod
COc1ccc(/C=C2/SC(=O)N(CC(=O)NN3CCN(C)CC3)C2=O)cc1OC	i
O=c1c2ccccc2c2ccccc2c(=O)n1Cc1cccnc1	i
CCOc1cc(/C=C/c2ccccc2OC)cc(=O)c2c(C)oc(C)c12	i
C=CCNC(=O)CN1CCN(c2ccccc2)CC1	i
OC(COCc1ccc2c(c1)OCO2)CN1CCN(c2ccc(F)cc2)CC1 (stereo not given)	i
O=C(COC(=O)c1ccccc1Cl)c1cc2ccccc2o1	i
CC1(C)CC(=O)C2=C(C1)OC(N)=C(C#N)C2c1ccccc1 (stereo not given)	i
Cc1ccccc1N1C(=O)C(Oc2ccc(Cl)cc2)C1CNc1ccccc1 (stereo not given)	i
CCCN1C2CCCC1CC(NC(=O)c1ccccc1C)C2 (stereo not given)	i
CCOc1ccc(-c2cc(OC)c3c(C)oc(C)c3c(=O)c2)cc1	i
O=C(NCCSCc1ccco1)Nc1cc(Cl)cc(Cl)c1	i
O=C(C1CCCCC1)N1CCN(c2nnc(-c3ccccc3)c3ccccc23)CC1	i
N#Cc1coc2ccccc2c1=O	i
Cc1cc(OC(=O)CNC(=O)OCc2ccccc2)cc2oc(=O)c3ccccc3c12	i
COc1ccc2[nH]c(=O)c(CN(CCCN3CCOCC3)C(=O)Nc3ccccc3)cc2c1	i
Cc1ccc(OCc2nnc(SCC(=O)Nc3cccc(C(F)(F)F)c3)n2-c2ccccc2)c2c1CCC2	i
CCc1ccc(NC(=O)NCCCN2CCN(c3ccccc3)CC2)cc1	i
COC(=O)c1sccc1O	i
N#CC(C#N)=C(N)/C(C#N)=C/c1ccco1	i
O=C(Nc1nc2c(s1)CCCC2)c1ccncc1	42
COC(=O)NC(=Nc1ccc(OC)cc1)C(F)(F)F	i
N#Cc1c(=O)n(O)c2ccccc2[n+]1[O-]	49
O=c1[nH]c2ccc(NS(=O)(=O)c3ccc(C4CCCCC4)cc3)cc2[nH]1	i
O=C1c2cccc3c([N+](=O)[O-])ccc(c23)C(=O)N1Cc1cccnc1	60
COC(=O)COc1ccc(/C=C2\C(=O)NC(=S)N(c3ccccc3)C2=O)cc1OC	i
SMILES	MgrA-DNA mod
O=C1c2cccc3c(N4CCCC4)ccc(c23)C(=O)N1c1ccccc1	i
Cc1ccc(S(=O)(=O)N=S(C)(C)=O)cc1	i
CC(C)c1cc2cc(/C=C/C(=O)O)c(O)cc2o1	60
Cc1cccc(N2C(=O)c3cccc4c(N5CCNCC5)ccc(c34)C2=O)c1	i
O=C(N/N=C/c1cc(Br)ccc1O)N/N=C/c1cc(Br)ccc1O	i
COc1cccc(=O)c2c(C)oc(C)c12	43
Cc1ccc(C(=O)Nc2nc3c(s2)CCCC3)cc1	i
CN1C(=O)c2ccc(NC3=NS(=O)(=O)c4ccccc43)cc2C1=O	i
CCOC(=O)COc1c(Cl)cc(/C=C2/N=C(c3ccco3)OC2=O)cc1OCC	i
O=C(Nc1cc(C(F)(F)F)cc(C(F)(F)F)c1)C(Sc1ccc(Cl)cc1)c1ccccc1 (stereo not given)	i
COc1cccc(NC(=O)NC2CCCC2)c1	i
N#CC(C#N)=C(C#N)c1cc2c([nH]1)CCCC2	i
O=c1c2c(-c3ccc(F)cc3)csc2[nH]c(=S)n1-c1ccccc1	i
COC(CNC(=O)c1ccc(/C=C2\Sc3ccccc3N(Cc3ccc(F)cc3)C2=O)cc1)OC	i
O=C1c2cccc3cc([N+](=O)[O-])cc(c23)C(=O)N1Cc1ccncc1	i
O=C1NC(=S)N(c2ccccc2)C(=O)/C1=C\c1ccoc1	76
COc1ccc2c3c(cccc13)C(=O)CC2	69
O=C(NCCCO)Nc1ccc2nc(-c3ccco3)c(-c3ccco3)nc2c1	77
COC(=O)c1cc2sc(Cl)cc2n1CC(=O)Nc1ccc(C)c(C)c1	i
CC(C)(O)C1Cc2cc(/C=C/C(=O)O)c(O)cc2O1 (stereo not given)	i
CCN(CC)c1nc(NC(C)(C)C)nc(NC(C)(C)C)n1	i
CCOC(=O)c1c(/N=c2\oc3c(OC)cccc3cc2C(N)=O)sc2c1CCCC2	i
O=C(O)CSCC(=O)Nc1cccc(C(=O)O)c1	i
O=C(CSc1ccccc1C(=O)O)NC1CCCc2ccccc21 (stereo not given)	i
Cc1ccc(-c2cn3ccccc3n2)cc1	i
SMILES	MgrA-DNA mod
COc1cc(/C=C2\CCc3ccccc3C2=O)cc(OC)c1OC	i
C=CCOc1ccc(/C=C2\SC(=Nc3ccccc3)NC2=O)cc1OC	i
CC1(C)CC(=O)C2=C(C1)NC1=C(C(=O)CC(C)(C)C1)C2c1cccs1	i
Cc1ccccc1NC(=S)Nc1ccccc1C(=O)Nc1ccc(F)cc1	i
CC(=O)N1c2ccccc2N(C(C)=O)C(C)C1C (stereo not given)	i
O=c1c(-c2ccc(Oc3ccccc3)cc2)[n+]([O-])c2ccccc2n1O	i
Cc1ccc(S(=O)(=O)N=C2C=CC(=O)C=C2)cc1	48
CC1CC(C)CN(C(=O)c2cc3c(s2)CCCC3)C1 (stereo not given)	i
CC(C)c1ccc(/C=C/C(=O)O)cc1	i
O=C1/C(=C/c2ccco2)SC(=S)N1CCc1ccccc1	i
COC(=O)N1c2ccccc2C=CC1C#N (stereo not given)	i
O=C1c2cccc3c(N4CCNCC4)ccc(c23)C(=O)N1c1ccc(Cl)cc1	60
CCCN(CCC)S(=O)(=O)c1ccc(C(=O)NCC(=O)O)cc1	i
COc1ccc(NC(=O)/C(C#N)=C/C=C/c2ccco2)cc1	i
COC(=O)C1=C(CN2CCCC2)NC(=O)NC1c1ccc(OC)cc1 (stereo not given)	i
COC(=O)c1ccc2c3c(cccc13)CC2	i
COc1cc(/C=C2/C(=O)N(c3ccc(F)cc3)N=C2C)ccc1OCc1ccc(F)cc1	i
O=C1NC(=O)N(c2ccccc2)C(=O)/C1=C\c1ccc(C(=O)O)cc1	i
CC1=C/C(=N\S(=O)(=O)c2ccccc2)C=CC1=O	i
NC(CO)C(=O)NNCc1ccc(O)c(O)c1O (stereo not given)	i
CC1(C)CC(=O)C2=C(C1)OC(c1cccs1)C(C#N)=C2N (stereo not given)	99
CCCCCc1ccc(C(=O)O/N=C/c2c(Cl)cccc2Cl)cc1	i
COC(=O)c1ccsc1N	71
O=C(CCN1C(=O)/C(=C\c2cccs2)SC1=S)Nc1cc(Cl)ccc1O	i
O=C(Nc1ccc(N2CCOCC2)cc1)Nc1ccc2nc(-c3ccco3)c(-c3ccco3)nc2c1	i
SMILES	MgrA-DNA mod
CCC(C)c1ccccc1NC(=O)COC(=O)Cc1ccsc1 (stereo not given)	i
CC(C(=O)O)N1C(=O)/C(=C/c2ccco2)SC1=S (stereo not given)	i
COC(=O)c1cc(C(=O)OC)c(C(=O)OC)cc1C(=O)OC	i
CC(C)(C)C(=O)C1C2C3COC(O3)C(=O)C2C2C=Cc3ccccc3N21 (stereo not given)	42
N#C/C(=C\C=C\c1ccco1)C(N)=S	100
CC(=O)Nc1cc2c(cc1N)OCCO2	i
NC(CO)C(=O)N/N=C/c1ccc(O)c(O)c1O (stereo not given)	62
CC(=O)N1CCc2cc(S(=O)(=O)NC(CC(C)C)C(=O)NCc3ccc(Cl)cc3)ccc21 (stereo not given)	i
O=C(/C=C/c1ccccc1)Nc1nc2c(s1)CCCC2	i
O=C(CCN1C(=O)/C(=C\c2cccs2)SC1=S)Nc1ccc(F)cc1	i
Cc1c(=O)n(OCc2ccc(Cl)cc2)c2ccccc2[n+]1[O-]	i
CCOc1cc(/C=C2/C(=O)ON=C2C)cc(Cl)c1OCc1ccc(F)cc1	54
CC(=O)Oc1ccc2occ(C(=O)c3ccc(F)cc3)c2c1	i
O=C(O)CCN1C(=O)/C(=C/c2ccco2)SC1=S	51
